# Data reported in PubChem BioAssay (NCATS).
# Inconclusive results are not listed. A call without a number means that no potency is given here. A number with no mark means an inactive call. The source made the active and inactive calls. Calls come from the whole dose curve; as a rule, active = well fitted curve in the direction sought with a large enough effect; inconclusive = small, poorly fitted or top-dose-only effect, or another doubt; inactive = no such curve, though single readings can be large; an effect the other way counts as inactive or inconclusive.
# Assays:
# [1] = tested on: HEK293T; assay: qHTS assay to identify novel small-molecules to repurpose for Merkel cell carcinoma treatment (AID 1296009); conditions: MCC and control cell lines, CellTiter-Glo viability, 72 h; series mostly up to 44.8 µM; note: nearly all actives have a fitted effect of over 60% in size; note: potency is the fitted concentration of half-maximal effect
# Method in brief: (§1)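 Cells exposed to NPC (8-point) and MIPE (11-point) compound dilutions for 72 hr at 37 degree celsius; viability read by CellTiter-Glo luminescence, normalized to no-cell and DMSO in-plate controls.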
# [2] = tested on: MCC-13; assay: as above; conditions: MCC and control cell lines, CellTiter-Glo viability, 72 h; series mostly up to 46 µM
# Method in brief: as §1
# [3] = tested on: MCC-26; assay: as above; conditions: MCC and control cell lines, CellTiter-Glo viability, 72 h; series mostly up to 46 µM
# Method in brief: as §1
# [4] = tested on: MKL-1; assay: as above; conditions: MCC and control cell lines, CellTiter-Glo viability, 72 h; series mostly up to 46 µM
# Method in brief: as §1
# [5] = tested on: MKL-2; assay: as above; conditions: MCC and control cell lines, CellTiter-Glo viability, 72 h; series mostly up to 46 µM
# Method in brief: as §1
# [6] = tested on: UISO; assay: as above; conditions: MCC and control cell lines, CellTiter-Glo viability, 72 h; series mostly up to 46 µM
# Method in brief: as §1
# [7] = tested on: WaGa; assay: as above; conditions: MCC and control cell lines, CellTiter-Glo viability, 72 h; series mostly up to 46 µM
# Method in brief: as §1
# [8] = tested on: HACAT; assay: as above; conditions: MCC and control cell lines, CellTiter-Glo viability, 72 h; at 44.8 µM (top of the series) unless noted
# Method in brief: as §1
# [9] = tested on: NIH3T3; assay: as above; conditions: MCC and control cell lines, CellTiter-Glo viability, 72 h; at 44.8 µM (top of the series) unless noted
# Method in brief: as §1
# [10] = tested on: C33A; assay: Primary qHTS to identify gynecologic anti-cancer compounds using libraries of approved drugs and bioactive compounds (AID 1345084); conditions: Gynecologic cancer cell panel viability, ATPlite luminescence, 48 h; series mostly up to 57.5 µM; note: nearly all actives have a fitted effect of over 55% in size
# Method in brief: (§2)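 Measured: luminescence after ATPlite addition (15 min, RT). Exposure: 48 h, 37 C, 5% CO2.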
# [11] = tested on: CASKI; assay: as above; conditions: Gynecologic cancer cell panel viability, ATPlite luminescence, 48 h; series mostly up to 57.5 µM
# Method in brief: as §2
# [12] = tested on: Es-2; assay: as above; conditions: Gynecologic cancer cell panel viability, ATPlite luminescence, 48 h; series mostly up to 57.5 µM
# Method in brief: as §2
# [13] = tested on: HeLa; assay: as above; conditions: Gynecologic cancer cell panel viability, ATPlite luminescence, 48 h; series mostly up to 57.5 µM
# Method in brief: as §2
# [14] = tested on: Hek293T; assay: as above; conditions: Gynecologic cancer cell panel viability, ATPlite luminescence, 48 h, control line for the selectivity index; series mostly up to 57.5 µM
# Method in brief: as §2
# [15] = tested on: JEG-3; assay: as above; conditions: Gynecologic cancer cell panel viability, ATPlite luminescence, 48 h; series mostly up to 57.5 µM
# Method in brief: as §2
# [16] = tested on: OV90; assay: as above; conditions: Gynecologic cancer cell panel viability, ATPlite luminescence, 48 h; series mostly up to 57.5 µM
# Method in brief: as §2
# [17] = tested on: PA-1; assay: as above; conditions: Gynecologic cancer cell panel viability, ATPlite luminescence, 48 h; series mostly up to 57.5 µM
# Method in brief: as §2
# [18] = tested on: SKOV3; assay: as above; conditions: Gynecologic cancer cell panel viability, ATPlite luminescence, 48 h; series mostly up to 57.5 µM
# Method in brief: as §2
# [19] = tested on: Tov-21-G; assay: as above; conditions: Gynecologic cancer cell panel viability, ATPlite luminescence, 48 h; series mostly up to 57.5 µM
# Method in brief: as §2
# [20] = tested on: Tov112D; assay: as above; conditions: Gynecologic cancer cell panel viability, ATPlite luminescence, 48 h; series mostly up to 57.5 µM
# Method in brief: as §2
structure (smiles),measurement,setting,value
O=C1c2c(O)cccc2[C@@H]([C@@H]2O[C@H](CO)[C@@H](O)[C@H](O)[C@H]2O)c2cc(CO)cc(O)c21,Potency,[1],inactive
same,Potency,[2],inactive
same,Potency,[3],inactive
same,Potency,[4],inactive
same,Potency,[5],inactive
same,Potency,[6],inactive
same,Potency,[7],inactive
Nc1nc(N)c2nc(-c3cccc(O)c3)c(-c3cccc(O)c3)nc2n1,Potency,[2],inactive
same,Potency,[3],inactive
Cc1cc(O)c2c(c1)C(=O)c1cccc(O)c1C2=O,Potency,[1],inactive
same,Potency,[2],inactive
same,Potency,[3],inactive
same,Potency,[4],inactive
same,Potency,[5],inactive
same,Potency,[6],inactive
same,Potency,[7],inactive
N#Cc1c(NC(=O)c2cccc3ccccc23)sc2c1CCCC2,outcome,[8],inactive
same,Potency,[6],1050 nM (active)
C=Cc1c(C)c2cc3nc(cc4[nH]c(cc5nc(cc1[nH]2)C(C)=C5CCC(=O)O)c(CCC(=O)OC)c4C)[C@@]1(C)C3=CC=C(C(=O)OC)[C@H]1C(=O)OC,outcome,[8],inactive
same,Potency,[3],2960 nM (active)
same,Potency,[4],46.9 nM (active)
same,Potency,[5],41.8 nM (active)
same,Potency,[6],469 nM (active)
Cc1cn([C@@H]2O[C@H](CO)[C@@H](O)[C@H]2F)c(=O)[nH]c1=O,Potency,[2],inactive
same,Potency,[3],inactive
same,Potency,[4],inactive
same,Potency,[5],inactive
same,outcome,[9],inactive
same,Potency,[6],inactive
same,Potency,[7],inactive
same,Potency,[10],inactive
same,Potency,[11],inactive
same,Potency,[12],inactive
same,Potency,[13],inactive
same,Potency,[14],inactive
same,Potency,[15],inactive
same,Potency,[16],inactive
same,Potency,[17],inactive
same,Potency,[18],inactive
same,Potency,[19],inactive
same,Potency,[20],inactive
Cc1nc(NC(=O)N2CCC[C@@H]2C(N)=O)sc1-c1ccnc(C(C)(C)C(F)(F)F)c1,Potency,[2],inactive
same,Potency,[3],inactive
same,Potency,[4],inactive
NC(=O)Nc1cc(-c2ccc(CN3CCOCC3)cc2)sc1C(N)=O,Potency,[2],inactive
CC(C)(O)[C@H]1CC[C@@](C)([C@H]2[C@@H](O)C[C@@]3(C)[C@@H]4C[C@H](O[C@@H]5O[C@H](CO)[C@@H](O)[C@H](O)[C@@H]5O)[C@H]5C(C)(C)[C@@H](O[C@@H]6OC[C@@H](O)[C@H](O)[C@@H]6O)CC[C@@]56C[C@@]46CC[C@]23C)O1,Potency,[2],inactive
same,Potency,[3],inactive
same,Potency,[4],inactive
same,Potency,[5],inactive
same,outcome,[9],inactive
same,Potency,[6],inactive
same,Potency,[7],inactive
CC(=O)N[C@@H]1[C@H](O[C@@H]2c3ccc(c(Cl)c3)Oc3cc4cc(c3O[C@H]3O[C@H](CO)[C@@H](O)[C@H](O)[C@H]3NC(=O)CCCCCCCC(C)C)Oc3ccc(cc3Cl)C[C@H]3NC(=O)[C@H](N)c5ccc(O)c(c5)Oc5cc(O)cc(c5)[C@H](NC3=O)C(=O)N[C@H]4C(=O)N[C@H]3C(=O)N[C@@H]2C(=O)N[C@@H](C(=O)O)c2cc(O)cc(O[C@H]4O[C@H](CO)[C@@H](O)[C@H](O)[C@H]4O)c2-c2cc3ccc2O)O[C@H](CO)[C@@H](O)[C@@H]1O,Potency,[1],inactive
same,Potency,[2],inactive
same,Potency,[3],inactive
same,Potency,[4],inactive
same,Potency,[5],inactive
same,Potency,[6],inactive
same,Potency,[7],inactive
CCc1cc(C(C)=NOCc2ccc(C3CCCCC3)c(C(F)(F)F)c2)ccc1CN1CC(C(=O)O)C1,outcome,[8],inactive
same,Potency,[2],inactive
same,Potency,[4],inactive
same,Potency,[5],6620 nM (active)
same,Potency,[7],inactive
COc1cc([C@@H]2c3cc4c(cc3[C@H](O)[C@H]3COC(=O)[C@@H]23)OCO4)cc(OC)c1OC,Potency,[2],662 nM (active)
O=C(NCc1ccccc1)[C@H](Cc1ccccc1)NC(=O)[C@@H]1O[C@@H]1C(=O)NCCc1ccc(O)cc1,outcome,[8],inactive
same,Potency,[2],inactive
same,Potency,[4],inactive
same,Potency,[6],inactive
C[N+]1(C)[C@@H]2C[C@@H](OC(=O)C(O)(c3cccs3)c3cccs3)C[C@H]1[C@@H]1O[C@@H]12,outcome,[8],inactive
same,Potency,[2],inactive
same,Potency,[4],inactive
same,Potency,[5],inactive
same,Potency,[6],inactive
same,Potency,[7],inactive
same,Potency,[10],inactive
same,Potency,[11],inactive
same,Potency,[12],inactive
same,Potency,[13],inactive
same,Potency,[14],inactive
same,Potency,[15],inactive
same,Potency,[16],inactive
same,Potency,[17],inactive
same,Potency,[18],inactive
same,Potency,[19],inactive
same,Potency,[20],inactive
O=[N+]([O-])c1cn2c(n1)OC[C@@H](OCc1ccc(OC(F)(F)F)cc1)C2,Potency,[2],inactive
same,Potency,[3],inactive
same,Potency,[4],inactive
same,Potency,[5],inactive
same,Potency,[6],inactive
same,Potency,[7],inactive
CC(=O)O[C@H]1C[C@@H]2CC[C@H]3[C@H]4C[C@H]([N+]5(C)CCCCC5)[C@@H](OC(C)=O)[C@@]4(C)CC[C@@H]3[C@@]2(C)C[C@H]1N1CCCCC1,Potency,[2],inactive
same,Potency,[3],inactive
same,Potency,[4],inactive
same,Potency,[5],inactive
same,Potency,[6],inactive
same,Potency,[7],inactive
NC(=O)c1ncn([C@@H]2O[C@H](CO)[C@@H](O)[C@@H]2O)c1O,Potency,[2],inactive
same,Potency,[3],inactive
same,Potency,[4],inactive
same,Potency,[5],inactive
same,Potency,[6],inactive
same,Potency,[7],inactive
O=C(O)C(=O)Nc1cccc(C2=NN=N[N]2)c1,Potency,[2],inactive
same,Potency,[3],inactive
same,Potency,[4],inactive
same,Potency,[5],inactive
same,Potency,[6],inactive
same,Potency,[7],inactive
COc1ccc(C(C)=O)c(O)c1,Potency,[2],inactive
same,Potency,[3],inactive
same,Potency,[4],inactive
same,Potency,[5],inactive
same,Potency,[6],inactive
same,Potency,[7],inactive
